Test results as given in PubChem BioAssay AID2708 (National Center for Advancing Translational Sciences (NCATS), 2010).
The list shows a part of the results. A call without a number means that no potency is given here. Records with an inconclusive call do not appear. The source made the active and inactive calls. Calls follow the shape of the dose curve; as a rule, active = well fitted inhibition curve with a large enough effect; inconclusive = small, poorly fitted or top-dose-only effect; inactive = no such curve, though single readings can be large or run the other way. Peptide text beside a SMILES is read from it. * marks the point of attachment. Bz = O=C(c1ccccc1)*

Target: ATP-dependent DNA helicase Q1 (Homo sapiens) (UniProt P46063)
Sequence (P46063 whole entry, looked up): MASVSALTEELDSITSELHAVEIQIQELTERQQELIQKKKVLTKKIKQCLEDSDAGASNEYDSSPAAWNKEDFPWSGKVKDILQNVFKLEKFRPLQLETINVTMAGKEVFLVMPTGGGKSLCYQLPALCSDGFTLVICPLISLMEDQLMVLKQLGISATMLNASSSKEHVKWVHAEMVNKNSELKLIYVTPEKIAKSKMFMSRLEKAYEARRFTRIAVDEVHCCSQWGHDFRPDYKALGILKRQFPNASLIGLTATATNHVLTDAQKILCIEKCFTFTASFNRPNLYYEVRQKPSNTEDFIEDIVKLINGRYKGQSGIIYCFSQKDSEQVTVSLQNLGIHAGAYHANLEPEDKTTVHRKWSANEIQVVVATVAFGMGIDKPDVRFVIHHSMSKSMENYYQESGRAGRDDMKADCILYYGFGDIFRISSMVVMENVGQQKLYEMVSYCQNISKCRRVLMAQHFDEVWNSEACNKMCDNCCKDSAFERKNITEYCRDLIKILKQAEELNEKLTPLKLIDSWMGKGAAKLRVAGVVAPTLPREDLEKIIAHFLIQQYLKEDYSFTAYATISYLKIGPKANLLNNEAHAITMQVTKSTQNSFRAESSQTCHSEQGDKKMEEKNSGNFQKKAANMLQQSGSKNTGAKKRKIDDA
Test: Confirmation qHTS Assay for Inhibitors of RecQ-Like Dna Helicase 1 (RECQ1); also: nearly all actives have a fitted effect of over 45% in size
Details: RECQ1 helicase DNA unwinding, fluorescence; series mostly up to 229 µM
Excerpt: Survival of cells and the faithful propagation of the genome depend on elaborate mechanisms of detecting and repairing DNA damage. Treatment of advanced cancer relies on radiation therapy or chemotherapy, which kill cancer cells by causing extensive DNA damage. It is often found, that cancer cells develop resistance to therapy through enhanced activity of DNA repair functions; this has led to an increased interest in developing drugs that interfere with DNA repair, which could sensitize cancer cells to conventional therapy.
This validation qHTS assay pertains to human RECQ1, which is important in resolving abnormal DNA structures formed during replication or homologous recombination. Shutting down the expression of RECQ1 leads to chromosomal instability and higher radiation sensitivity in cultured cells.
The validation assay was a fluorescence quenching based kinetic qHTS for RECQ1 Helicase DNA unwinding. The activity was measured as ATP-dependent separation of a 20-bp DNA duplex extended by 30-nt single-stranded tails (forked duplex). The forked DNA substrate was tagged with rhodamine fluorophore (carboxytetramethyl rhodamine, TAMRA) and BHQ-2 (Black Hole Quencher 2) dark quencher. Strand separation results in an increase in the fluorescence of TAMRA (excitation 525 nm, emission 598 nm). This substrate construct operates in a red-shifted region where very few compound library members have been noted to fluoresce (PubChem AIDs 593 and 594). An additional feature of the assay is the inclusion of 2.5 ug/ml poly (dIdC), to reduce interference by compounds such as DNA intercalators, a major source of false inhibitors.
Opher Gileadi, Structural Genomics Consortium, University of Oxford
Screening Center PI: Austin, C.P.
Screening Center: NIH Chemical Genomics Center [NCGC]
Three uL of reaction buffer (25 mM Tris-HCl (pH 8.0), 5 mM NaCl, 2 mM MgCl2, 1mM DTT, 0.01% Tween- 20, and 2.5 ug/ml poly(dI-dC), including enzyme (50 nM RECQ1T1), were dispensed into a 1536-well Greiner black assay plate via solenoid-valve based nanoliter dispensers. Compounds (23 nl each in columns 5-48) and control (23 nl each in column 2 as dose-response) were transferred via a Kalypsys pintool equipped with a 1536-pin array. The plates were incubated for 15 min at room temperature, and then 1 ul of substrates (200 nM DNA and 2 mM ATP, final concentrations) was added to start the reaction. The plate was transferred into a ViewLux high-throughput CCD imager where the reaction progress was measured in a discontinuous kinetic mode (two reads spaced 2 hours apart, with intermediate room temperature incubation of the covered assay plate) by using standard red-fluorescence optics (excitation filter 525 nm, emission filter 598 nm). Enzyme-free and vehicle (DMSO) controls were included for signal normalization.
Potency is read from the fitted curve at half-maximal effect.

**Q.** For O=C(NC(Cc1c[nH]c2ccccc12)C(=O)O)/C(=C/c1ccco1)NC(=O)c1ccccc1 (configuration not stated), which Potency is on record?
**A.** Its Potency is “inactive”.

**Q.** Which Potency does the source give for Oc1ccc(N=Cc2sc3ccccc3c2Cl)cc1 here?
**A.** The Potency was “inactive”.

**Q.** CC1(C)OC2CC(=O)OC[C@@]23C1CC(=O)[C@]1(C)C3CC[C@@]2(C)C(c3ccoc3)OC(=O)C3O[C@@]321 (some centres not stated) was tested. Which Potency did it give?
**A.** Its Potency is “inactive”.

**Q.** How did the Potency turn out when c1ccc(CSc2nnc(-c3ccco3)c(-c3ccco3)n2)cc1 was run?
**A.** Its Potency is 39.8 µM (active).

**Q.** For O=C(NC(Cc1ccccc1)C(=O)N1CCCC1C(=O)O)c1ccccc1 (stereo not drawn) (Bz-Phe-Pro-OH; configuration not given here), which Potency is on record?
**A.** The Potency was “inactive”.

**Q.** For Cc1ccc(C)n1C(Cc1ccccc1)C(=O)O (configuration not stated), which Potency is on record?
**A.** The Potency was 22.4 µM (active).

**Q.** With CC(C)(O)c1ccccc1CC[C@H](SCC1(CC(=O)O)CC1)c1cccc(/C=C/c2ccc3ccc(Cl)cc3n2)c1 as the compound, how does the Potency read?
**A.** The Potency was 40.8 µM (active).

**Q.** CC(=O)Nc1ccc(Nc2c3ccccc3nc3ccccc23)cc1 was tested. Which Potency did it give?
**A.** The Potency was 22.4 µM (active).

**Q.** With O=C(CCn1nnc2ccccc2c1=O)N[C@@H](Cc1c[nH]c2ccccc12)C(=O)O as the compound, how does the Potency read?
**A.** The Potency was “inactive”.

**Q.** How did the Potency turn out when O=C(c1cc2c(s1)CCC2)N1CCN(c2ccccc2)CC1 was run?
**A.** Its Potency is 39.8 µM (active).

**Q.** Which Potency does the source give for Cc1ccccc1NC(=O)CN1C(=O)N/C(=C\c2cccn2-c2cccc(C(=O)O)c2)C1=O here?
**A.** The Potency was 31.6 µM (active).

**Q.** How did the Potency turn out when COc1ccc(-c2nc3c(c(SCC(=O)Nc4ccc(C(=O)O)cc4)n2)Cc2ccccc2O3)cc1 was run?
**A.** Its Potency is 2.89 µM (active).

**Q.** How did the Potency turn out when O=C(N/N=C/c1sc(N2CCCCC2)nc1-c1cccs1)c1cccnc1 was run?
**A.** Its Potency is “inactive”.

**Q.** How did the Potency turn out when CC1Cc2ccccc2N1C(=O)CSc1nnc(-c2ccc(S(=O)(=O)N3CCCC3)cc2)n1C (configuration not stated) was run?
**A.** Its Potency is “inactive”.

**Q.** Which Potency does the source give for COc1cc(C2C(C(=O)c3ccc(C)o3)=C(O)C(=O)N2CCc2ccccc2)ccc1O (configuration not stated) here?
**A.** The Potency was “inactive”.

**Q.** How did the Potency turn out when O=C(NCc1ccccc1)C1=C[C@@H](C2CCCCC2)C[C@@H](OCc2ccc(CO)cc2)O1 was run?
**A.** Its Potency is “inactive”.

**Q.** How did the Potency turn out when O=C(O)CCn1c(SCc2cc(=O)n3ccccc3n2)nc2ccsc2c1=O was run?
**A.** Its Potency is “inactive”.
